Screening results (PubChem BioAssay)
This is a sample that favours compounds with a hit; in the whole collection about 1.2% have one here.
gsp ag: qHTS for Agonist of gsp, the Etiologic Mutation Responsible for Fibrous Dysplasia/McCune-Albright Syndrome: qHTS; gsp mutant cells, cAMP HTRF, 30 min; 340,000 compounds, 0.13% hits; Potency, µM (top dose mostly 76.9 µM), hits mostly activators; active means well fitted activation curve with a large enough effect; inconclusive means small, poorly fitted or top-dose-only effect, or another doubt; inactive means no such curve, though single readings can be large or run the other way; cell line not stated here;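 further: phosphodiesterase inhibitor Ro 20-1724 added with compounds to block cAMP breakdown; nearly all actives have a fitted effect of over 60% in size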
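Cells stably selected in G418 were plated at 2000/well, grown 16-24 hr, then given compounds in DMSO with the PDE inhibitor […] (300 uM solution added) for 30 min at 37C; cAMP was read by HTRF.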
RXFP1 antagonist: qHTS Assay for Antagonists of the Relaxin Receptor RXFP1. HEK293-RXFP1, relaxin-stimulated cAMP HTRF, 30 min; active compounds read low. 350,000 compounds, 0.59% hits. activity change, negative = inhibition, % at 57.5 µM. AID 1259400, 2018. Relaxin receptor 1 (Homo sapiens), Q9HBX9;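 active means activity change of -60% or lower, but not beyond a set lower limit; inconclusive means change between -60% and -40%, or beyond the set limit; inactive means change above -40%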
Target sequence (Q9HBX9 whole entry, looked up): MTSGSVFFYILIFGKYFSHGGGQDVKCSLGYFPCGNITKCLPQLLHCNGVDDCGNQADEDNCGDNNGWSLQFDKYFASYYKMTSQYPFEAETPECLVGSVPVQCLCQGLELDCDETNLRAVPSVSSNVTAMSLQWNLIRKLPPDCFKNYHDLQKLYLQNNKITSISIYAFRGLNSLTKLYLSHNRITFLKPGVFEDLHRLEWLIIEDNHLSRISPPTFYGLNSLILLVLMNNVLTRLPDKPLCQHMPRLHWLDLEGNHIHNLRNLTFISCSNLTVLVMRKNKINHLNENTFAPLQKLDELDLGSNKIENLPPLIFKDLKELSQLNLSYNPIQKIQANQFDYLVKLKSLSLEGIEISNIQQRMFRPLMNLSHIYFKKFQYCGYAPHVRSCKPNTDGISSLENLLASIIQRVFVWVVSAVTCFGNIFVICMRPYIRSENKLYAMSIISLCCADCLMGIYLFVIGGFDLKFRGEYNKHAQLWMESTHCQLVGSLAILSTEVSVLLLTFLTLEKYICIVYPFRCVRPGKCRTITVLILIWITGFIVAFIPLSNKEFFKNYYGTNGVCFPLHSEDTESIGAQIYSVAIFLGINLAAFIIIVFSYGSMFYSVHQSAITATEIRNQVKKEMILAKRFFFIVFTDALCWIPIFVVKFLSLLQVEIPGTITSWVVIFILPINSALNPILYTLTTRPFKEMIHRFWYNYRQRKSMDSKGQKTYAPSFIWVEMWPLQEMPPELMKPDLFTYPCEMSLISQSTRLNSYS
RXFP1 agonist: qHTS Assay for Agonists of the Relaxin Receptor RXFP1. Relaxin receptor 1 (Homo sapiens), Q9HBX9. HEK293T-RXFP1 cAMP TR-FRET, 30 min; response scale: percent of porcine relaxin response, buffer zero. Potency, µM (doses to about 57.5 µM), hits mostly activators. 370,000 compounds, 0.3% hits. AID 2676, 2010; further: nearly all actives have a fitted effect of over 60% in size
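cAMP rise read by TR-FRET after 30 min, 37C compound exposure (up to 58 uM) in RXFP1-transfected HEK293 cells with Ro 20174 present. EC50 from Hill-equation fits, with 29 nM porcine relaxin as 100% and buffer as basal.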
MmCpn inh: Inhibitors of TCP-1 ring complex (TRiC) of Methanococcus maripaludis (MmCpn): qHTS; Chaperonin Mm-Cpn (Methanococcus maripaludis); purified Mm-Cpn ATPase, ADP Transcreener TR-FRET; Potency, µM (titrated, usually from 76.9 µM), usual class: inhibitors; 330,000 compounds, 0.031% hits; AID 504842, 2011; further: nearly all actives have a fitted effect of over 80% in size
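Purified archaeal chaperonin (25 nM final) was preincubated with compound for 10 min at 37°C, then ATP (10 uM final) was added for 30 min at 37°C in Tris pH 7.4/KCl/MgCl2/DTT buffer. ADP was quantified by HTRF Transcreener TR-FRET.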
gsp antagonist: qHTS for Antagonists of gsp, the Etiologic Mutation Responsible for Fibrous Dysplasia/McCune-Albright Syndrome: qHTS; gsp-mutant cells, cAMP HTRF, 30 min; Potency, µM (top dose mostly 76.9 µM), usual class: inhibitors; 340,000 compounds, 0.4% hits; AID 624288, 2012; calls by dose curve; cell line not stated here;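 further: intracellular cAMP measured with PDE inhibitor Ro 20-1724 present during compound exposure; nearly all actives have a fitted effect of over 65% in size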
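HTRF cAMP measurement after 30 min RT detection following 30 min, 37C compound treatment alongside […] (added as 300 uM solution) in G418-selected cells seeded at 2000/well and grown 16–24 h.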
CCT modulator: High-Throughput Screening for Modulators of Cytosolic Chaperonin Activity. purified chaperonin ATPase assay, HTRF ADP detection, 30 min. 360,000 compounds, 0.3% hits. activity change, % (no concentration beside the values), hits read low; in the data active means activity change below about -30%
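TRiC at 40 or 20 nM final (batch-dependent) in 30 mM Tris pH 7.4, 100 mM KCl, 5 mM MgCl2, 1 mM DTT, with compound at single 76 uM and 10 uM ATP, 30 min at 37 deg C. ADP detected by HTRF Transcreener, 665/615 ratio.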
Numbers stand for hits; - = inactive; ? = inconclusive; . = no result given; ! = not confirmed by another sample; [ ] = dose if it differs, or a comment. Unless noted, the call rests on the fitted dose curve; in most records, active means well fitted curve in the direction sought with a large enough effect; inconclusive means small, poorly fitted or top-dose-only effect, or another doubt; inactive means no such curve, though single readings can be large; an effect the other way counts as inactive or inconclusive.

SMILES | gsp ag | RXFP1 antagonist | RXFP1 agonist | MmCpn inh | gsp antagonist | CCT modulator
Cc1ccc(-c2cn(-c3ccccc3)c(=S)[nH]2)cc1C | -[15.4 µM] | -77 | - | - | - | -
Cc1ccc(NC(=O)CS(=O)CC(=O)N(CC(=O)NC2CCCC2)c2cc(C)ccc2C)cc1 (stereo not given) | - | - | - | - | - | -93
CC1(C)O[C@@H]2C[C@H]3[C@@H]4CCC5=CC(=O)C=C[C@]5(C)[C@@H]4[C@@H](O)C[C@]3(C)[C@]2(C(=O)CO)O1 | . | - | . | . | . | .
Cc1cc(/C=C2\SC(=S)NC2=O)c(C)n1-c1ccc(O)cc1 | - | ? | - | - | 31.6µM | -
Cc1nc2n(c(=O)c1CCN1CCC(c3noc4cc(F)ccc34)CC1)CCC[C@H]2O | . | - | . | . | . | .
O=C(O)CCC(=O)Nc1ccc(C(=O)OCC(=O)c2ccc(Cl)cc2Cl)cc1 | - | -67 | - | - | - | -
Cc1nc([N+](=O)[O-])cn1-c1ccc([N+](=O)[O-])cc1 | . | - | . | . | . | .
CCCCOc1cccc(C2/C(=C(/O)c3ccc4c(c3)CC(C)O4)C(=O)C(=O)N2CCN2CCOCC2)c1 (stereo not given) | ? | - | 28µM | - | - | -
CCn1c(=O)n(CC)c2cc(N3CCCCC3)c(NC(=O)Nc3cc(C)cc(C)c3)cc21 | . | - | - | . | . | .
O=C(NCC(c1ccco1)S(=O)(=O)c1cccs1)c1ccc(C(F)(F)F)cc1 (stereo not given) | . | - | - | . | . | .
CSCCC(NC(=O)/C(=C/c1ccco1)NC(=O)c1ccco1)C(=O)O (stereo not given) | -[15.4 µM] | - | . | . | - | -38
Cc1ccc(O)c(NC(=O)c2ccc(Br)c(S(=O)(=O)N3CCCCC3)c2)c1 | . | . | - | . | . | .
COc1ccccc1OCCCCN1CCN(C(c2ccccc2)c2ccccc2)CC1 | -[15.4 µM] | -80.2 | - | - | - | -
CCc1ccc(NC(=O)c2ccc(-n3cncn3)c([N+](=O)[O-])c2)cc1 | - | - | - | - | 50.1µM | -
CCOC(=O)c1c(C)oc2ncnc(N3CCN(c4ccccc4)CC3)c12 | . | ? | - | . | . | .
COc1ccc(NC(=O)CN2C(=O)CSc3ccc(S(=O)(=O)N4CCCC4)cc32)cc1OC | - | - | - | - | - | -37
OC(CCN1CCCCC1)(c1ccccc1)C1CC2C=CC1C2 (stereo not given) | . | - | . | . | . | .
Cc1ccc(-n2nnnc2C(Cl)c2nnnn2-c2ccc(C)cc2)cc1 | - | -63 | - | ? | - | -
O=S(=O)(c1cccc(Br)c1)N1CCN(c2ccnc3cc(Cl)ccc23)CC1 | -[15.4 µM] | - | - | - | - | -
COc1cccc(-c2nnc(SCCC(=O)O)n2C)c1 | - | - | - | - | - | -
COc1ccc(/C(O)=C2/C(=O)C(=O)N(Cc3cccnc3)C2c2ccccn2)cc1 (stereo not given) | ? | - | - | - | - | -
Cc1ccc(NC(=O)c2nc[nH]c2C(=O)N[C@@H](C)C(=O)OC(C)(C)C)cc1 | . | . | - | - | - | -
NC(=O)Cn1c(O)c(N=NC(=O)CNC(=O)/C=C/c2ccccc2)c2ccccc21 | - | - | - | - | - | -73.3
CC(C)CCn1c(=O)c2sccc2n2c(CCCC(=O)Nc3ccc(F)c(Cl)c3)nnc12 | . | - | - | . | . | .
CCOc1ccc(C2C(C(=O)Nc3ccccc3C)=C(C)Nc3nnnn32)cc1 (stereo not given) | . | - | - | . | . | .
SMILES | gsp ag | RXFP1 antagonist | RXFP1 agonist | MmCpn inh | gsp antagonist | CCT modulator
COc1ccc(OCC(=O)N2CCN(c3nnc(-c4ccccc4)c4ccccc34)CC2)cc1 | - | - | - | - | 40µM | -
CCCCOc1ccc(C2c3c(oc4ccccc4c3=O)C(=O)N2c2nc(C)c(C(=O)OCC)s2)cc1OC (stereo not given) | . | - | - | . | . | .
Cc1ccc(CS(=O)(=O)c2ncc(Cl)c(C(=O)Nc3nc4ccc(C)cc4s3)n2)cc1 | . | . | - | . | . | .
Cc1ccc(NC(=O)Cn2c(=O)ccc3cc(S(=O)(=O)N4CCC(C)CC4)ccc32)cc1Cl | . | . | - | . | . | .
COC(=O)c1ccc2c(=O)n(CCCCCC(=O)NCCc3ccccc3)c(=O)[nH]c2c1 | . | - | - | . | . | .
NCCNC(=O)Cc1ccc(NC(=O)Cc2ccc(Nc3ncnc4c3ncn4[C@@H]3O[C@H](CO)[C@@H](O)[C@H]3O)cc2)cc1 | . | . | 1.41µM | - | - | -
CSc1nsc(SC)c1C(=O)NC(=O)Nc1cccnc1 | - | - | - | - | - | -42
Cc1cccc(N2CCN(C(=O)c3nn(C)c4c3CS(=O)(=O)c3ccccc3-4)CC2C)c1 (stereo not given) | - | - | - | - | 35µM | -
COc1ccc(C2/C(=C(\O)c3ccc4c(c3)OCCO4)C(=O)C(=O)N2Cc2cccnc2)cc1 (stereo not given) | ? | - | ? | ? | - | -57.9
CN(C(=O)COc1ccccc1C(=O)NCCOc1ccccc1)c1ccccc1 | - | - | - | - | 35µM | -
O=S(=O)(Nc1cccc(-c2ccc(N3CCCCCC3)nn2)c1)c1ccccc1Cl | ? | - | - | - | 28.2µM | -
CC(=O)Nc1cc(C(=O)N2CCCC2)ccc1Sc1ccc(C)cc1 | - | - | - | - | 20µM | -
CC(C)(C)C(=O)Nc1scc(-c2ccc(-c3ccccc3)cc2)c1C(=O)O | - | - | - | - | 35µM | -
Cc1csc2nc(O)c(C(=O)NC3CCCCCC3)c(=O)n12 | -[15.4 µM] | - | - | - | - | -34.9
CC(C)c1nnc(NC(=O)c2nc(S(=O)(=O)Cc3ccccc3)ncc2Cl)s1 | -[15.4 µM] | -72! | - | - | 25µM | -
Cc1ccc(NC(=O)C2CCN(S(=O)(=O)c3ccc4[nH]c5c(c4c3)CCCCC5)CC2)cc1 | . | - | - | . | . | .
COc1ccc(-c2csc(NC(=O)c3ccccc3NS(=O)(=O)c3ccc(C)cc3)n2)cc1 | ? | ? | - | - | ? | -
COc1ccc(C(CC(=O)Nc2cc(Cl)c(OC)cc2OC)N2Cc3ccccc3C2=O)cc1 (stereo not given) | . | - | - | . | . | .
CCCCCc1ccc(C(=O)CCCC)c(=S)[nH]1 | - | -64 | - | - | - | -
O=[N+]([O-])c1cccc(CSc2nnc3ccccn23)c1 | -[15.4 µM] | - | 25µM | - | . | -
CCOC(=O)c1ccc(NC(=O)c2noc3c2CCCC3)cc1 | . | - | - | . | . | .
CCOc1ccc(NC(=S)c2ccc3ccccc3n2)cc1 | - | - | - | - | - | -30.0
